KCNH2 WT inh: blocks the wildtype human KCNH2 potassium channel | U2OS, BacMam KCNH2, thallium flux FluxOr; hits give low values | Q12809 | activity change, % at 1.84 µM | AID 720551 | actives 0.37% (n = 340,000);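 active = maximum activity change below -70%; inconclusive = maximum activity change between -70% and -50%; inactive = maximum activity change above -50%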
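U2OS cells were transduced with wild-type KCNH2 virus (2.03 x 10^8 / mL) for 4 h at room temperature, then cultured overnight at 37 C. Thallium flux was read with FluxOr dye. Rate constants were normalized to DMSO controls.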
KCNH2 3.1 block: inhibitors of human KCNH2 3.1 potassium channel isoform; AID 720553; U2OS KCNH2 3.1, thallium flux FluxOr; hits give low values; activity change, % (tested at about 1.8 µM); actives 0.95% (n = 340,000);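 active = maximum activity change below -70%; inconclusive = maximum activity change from -70% to -50%; inactive = maximum activity change above -50%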;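 note: thallium influx rate constant from kinetic fluorescence after stimulation buffer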
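Normalized rate constant (relative to positive and negative DMSO controls) derived from a 2 min kinetic fluorescence read after stimulation; U2OS cells expressing the 3.1 isoform via virus at 1.77 x 10^8 /mL.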
KDM4E inh: JMJD2E (human) inhibition; actives 1.6% (n = 230,000); B2RXH2; JMJD2E catalytic domain, FDH-coupled NADH fluorescence (FDH is formaldehyde dehydrogenase); Potency, µM (top dose mostly 57.1 µM), without a hit: at the top dose activity change, negative = inhibition, most hits filed as inhibitors; active = well fitted inhibition curve with a large enough effect, not every such curve was filed as active; inconclusive = small, poorly fitted or top-dose-only effect, or another doubt; inactive = no such curve, though single readings can be large or run the other way;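 note: potency is the fitted concentration of half-maximal effect; 0% = wells with enzyme and -100% = buffer wells without enzyme; nearly all actives have a fitted effect of over 50% in size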
Target sequence (B2RXH2 1-337 limits assumed): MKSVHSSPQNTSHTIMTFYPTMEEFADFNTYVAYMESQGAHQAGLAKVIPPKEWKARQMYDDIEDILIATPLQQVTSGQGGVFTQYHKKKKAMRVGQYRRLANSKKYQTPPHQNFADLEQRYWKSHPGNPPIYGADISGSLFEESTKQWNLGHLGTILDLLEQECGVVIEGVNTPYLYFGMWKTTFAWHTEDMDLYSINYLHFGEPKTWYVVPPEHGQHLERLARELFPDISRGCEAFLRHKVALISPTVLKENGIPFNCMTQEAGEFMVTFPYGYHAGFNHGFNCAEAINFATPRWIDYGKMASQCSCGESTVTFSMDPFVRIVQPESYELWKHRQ
Six1-Eya2 blk: Six1/Eya2 interaction inhibition. activity change, % (no concentration beside the values). AlphaScreen GST-Six1/His-Eya2 binding, biochemical; hits give low values. Q15475+O00167. actives 0.56% (n = 360,000). AID 651725
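Six1/Eya2 binding was read as AlphaScreen signal after compounds were pinned into GST-Six1 plus His-tagged Eya2 (5X stock 250/500 nM) in pH 8.0 Tris/NaCl/TCEP buffer, beads added, then incubated 1 h, 37 C, dark.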
CtBP-E1A blk: inhibitors of CtBP/E1A interaction; actives 0.49% (n = 340,000); AlphaScreen GST-E1A/His-CtBP binding, 1536-well; hits give low values; activity change, % (test concentration not listed); AID 651724
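Homogeneous bead-based format: GST-tagged E1A captured on glutathione donor beads, His-tagged CtBP on nickel acceptor beads; compounds precede bead addition by 2 h at 37 °C.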
An asterisk follows results filed as active; ? = inconclusive; . = not tested or not shown. A selection: hits, their analogues and other compounds. The true share with any hit is near 2%. Cut-off read from the data, not from the text of the source, unless noted: active = activity change below about -65%; inconclusive = mostly about -30% to -63%; inactive = weaker than that. Unless noted, % is set by controls: 0 for no effect and ±100 for the full control effect.

SMILES	KCNH2 WT inh	KCNH2 3.1 block	KDM4E inh	Six1-Eya2 blk	CtBP-E1A blk
CCc1ccc(-n2c(O)c(/C=N/NC(=O)c3ccncc3)c(=O)[nH]c2=O)cc1	5	-1	11µM*	?	?
C[C@H]1O[C@@H](O[C@H]2[C@@H](O)C[C@H](O[C@H]3[C@@H](O)C[C@H](O[C@H]4CC[C@@]5(C)[C@H](CC[C@@H]6[C@@H]5CC[C@]5(C)[C@@H](C7=CC(=O)OC7)CC[C@]65O)C4)O[C@@H]3C)O[C@@H]2C)C[C@H](O)[C@@H]1O	4	0	12%	6	-22
COC(=O)C1=C(c2ccccc2OCc2ccccc2)C[C@@H]2CC[C@H]1N2C(=O)NCc1ccccc1	.	.	.	-13	-9
CS(=O)(=O)c1ccc(C2=C(CNC(=O)c3cccs3)[C@H]3CC[C@@H](C2)N3Cc2ccccc2)cc1	?	-1	.	-5	0
Fc1ccccc1N1CCN(Cc2c(F)cccc2F)CC1	20	25	20µM*	2	3
CCN(CC)C(=O)c1ccc2c(c1)C1C=CCC1C(C(=O)O)N2 (stereo unspecified)	-7	3	.	-75*	.
Cc1cc2c(C(C)C)c(O)c(O)c(C=O)c2c(O)c1-c1c(C)cc2c(C(C)C)c(O)c(O)c(C=O)c2c1O	.	.	7.1µM*	.	.
CC(=O)CCC(C)=O	0	1	.	-1	-1
CCOc1ccc(N2C(=O)/C(=C/c3ccco3)C(=O)NC2=S)cc1	16	6	.	-81*	.
CN1CCN(C(=O)COc2ccc(-c3nc4ccccc4s3)cc2)CC1	17	0	?	-7	7
Cc1cc(OCC(=O)N2CCC(C(=O)NCC(C)C)CC2)c2c3c(c(=O)oc2c1)CCCC3	-13	13	.	0	8
CCCCCSc1cc(OC)c(CCN(C)C)cc1OC	14	-70*	-7%	?	?
O=C(NCC1=C(c2ccc3ccccc3c2)C[C@@H]2CC[C@H]1N2Cc1ccco1)c1ccc([N+](=O)[O-])cc1	-41	-99*	.	?	?
N#Cc1ccc(N2CCNCC2)c(F)c1	?	-76*	7%	4	0
COc1ccc(-n2c(C)cc(C(=O)C[N+]34CCN(CC3)CC4)c2C)cc1	-32	-8	22µM*	-19	-11
O=C(NCC1=C(c2ccc3ccccc3c2)C[C@@H]2CC[C@H]1N2Cc1ccco1)c1ccncc1	16	-31	.	-10	-18
COc1ccc(OCC(=O)N2CCCC(N3CCN(c4ccccc4C)CC3)C2)cc1 (stereo unspecified)	16	-74*	.	-4	-5
Cc1ccc(OCCSC2=NN2c2cc(C)nc(N)n2)cc1	0	-3	-7%	-15	.
CCOC(=O)C1(CCc2ccccc2)CCN(Cc2ccc(NC(C)=O)cc2)CC1	-3	-6	.	16	.
C=CCn1c(O)c(C=NC2CCN(Cc3ccccc3)CC2)c(=O)[nH]c1=O	4	-10	6%	9	.
CNCCc1c[nH]c2ccccc12	-4	-20	?	1	-6
O=C(O)C1Sc2[nH]c(=O)sc2C2c3cc(Cl)ccc3OC(=O)C12 (stereo unspecified)	2	11	14µM*	-6	-11
O=C(NC1(C(F)(F)F)Oc2ccc(Cl)cc2O1)N1CCC2(CC1)OCCO2 (stereo unspecified)	-9	-9	16µM*	-2	4
O=C(NC1(C(F)(F)F)Oc2ccccc2O1)N1CCC2(CC1)OCCO2	-2	9	14µM*	-3	-1
Cn1ncnc2c(=O)n(C)c(=O)nc1-2	-3	-17	4µM*	-3	?
CC1=CC(=O)c2c(O)cccc2C1=O	.	.	8.9µM*	.	.
[N-]=[N+]=CC(=O)OC[C@H](N)C(=O)O	6	-3	5%	2	11
O=C1NC(=O)C(=Cc2ccc(-c3ccccc3[N+](=O)[O-])o2)C(=O)N1	10	6	20µM*	-3	-1
c1cc2c(cc1[C@H]1OCC3C1CO[C@@H]3c1ccc3c(c1)OCO3)OCO2 (stereo partly specified)	18	-70*	.	-6	3

Source: PubChem BioAssay (National Center for Advancing Translational Sciences (NCATS))
